HDAC3 inh: HDAC3 deacetylase inhibitors, primary screen, biochemical, fluorescence, cell-free homogeneous; Histone deacetylase 3 (Homo sapiens), O15379; recombinant HDAC3, fluorogenic peptide/trypsin coupled; inhibition, % at 8.3 µM; hit rate 0.15% among 320,000; AID 2718, 2010; in the data active means inhibition above about 26%, passing the limit was not always enough; inconclusive means no clear call, values can overlap the other calls
TMEM16A act: TMEM16A chloride channel activators or potentiators, primary screen, cell-based, HTS. B-score at 10 µM. HEK293 TMEM16A/YFP-H148Q/I152L, iodide quench fluorescence; stronger effect = lower value. AID 623877, 2012. Anoctamin-1 (Mus musculus), Q8BHY3. hit rate 0.3% among 340,000;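 active means fluorescence-ratio B-score plate-corrected deviation score at least 3 library SD below zero, with starting fluorescence score within 5 deviations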;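 further: channel opened by trigger with iodide after compound preincubation; score built on the fluorescence ratio of max minus min over baseline; more negative score means more quench and so TMEM16A activation or potentiation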
Target sequence (Q8BHY3 whole entry, looked up): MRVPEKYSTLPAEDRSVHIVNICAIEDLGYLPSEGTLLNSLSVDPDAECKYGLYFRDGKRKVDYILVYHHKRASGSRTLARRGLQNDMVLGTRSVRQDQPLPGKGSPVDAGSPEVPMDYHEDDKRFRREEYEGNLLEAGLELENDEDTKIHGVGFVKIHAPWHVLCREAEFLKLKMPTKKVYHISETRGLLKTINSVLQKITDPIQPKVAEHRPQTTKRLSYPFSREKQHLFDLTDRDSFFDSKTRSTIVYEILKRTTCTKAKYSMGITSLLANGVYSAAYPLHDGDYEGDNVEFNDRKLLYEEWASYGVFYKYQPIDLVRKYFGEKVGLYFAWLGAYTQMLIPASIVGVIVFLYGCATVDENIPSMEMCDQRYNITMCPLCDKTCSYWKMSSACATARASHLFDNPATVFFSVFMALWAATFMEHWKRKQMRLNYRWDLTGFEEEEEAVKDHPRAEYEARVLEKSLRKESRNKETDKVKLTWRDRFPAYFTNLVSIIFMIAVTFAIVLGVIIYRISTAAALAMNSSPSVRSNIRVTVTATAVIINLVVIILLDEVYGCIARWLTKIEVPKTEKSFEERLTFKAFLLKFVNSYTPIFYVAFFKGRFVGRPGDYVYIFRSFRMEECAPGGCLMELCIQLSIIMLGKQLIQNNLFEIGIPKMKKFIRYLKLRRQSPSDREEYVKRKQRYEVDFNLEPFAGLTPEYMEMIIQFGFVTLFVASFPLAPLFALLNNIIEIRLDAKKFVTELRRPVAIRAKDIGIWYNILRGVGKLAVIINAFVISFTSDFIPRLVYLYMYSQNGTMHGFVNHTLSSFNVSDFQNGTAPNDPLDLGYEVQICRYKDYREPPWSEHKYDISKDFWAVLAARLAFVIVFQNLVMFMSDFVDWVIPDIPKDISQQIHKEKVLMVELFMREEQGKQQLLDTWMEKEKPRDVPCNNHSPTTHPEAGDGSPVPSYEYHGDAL
ANO1 block: TMEM16A chloride channel inhibitors, primary screen, cell-based, HTS; normalized B-score (activity score, 25-100; higher = stronger inhibition) at 10 µM; AID 588511, 2011; HEK293 TMEM16A/YFP iodide influx fluorescence, ionomycin; hit rate 1.2% among 310,000; Anoctamin-1 (Mus musculus), Q8BHY3;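 active means ratio plate-corrected score three or more library SD toward inhibition, starting fluorescence score within five deviations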;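 further: score derived from kinetic fluorescence span divided by baseline fluorescence per well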
CHT allo act: CHT positive allosteric modulators, primary screen, cell-based, membrane potential dye, choline EC20 | hit rate 0.49% among 310,000 | High affinity choline transporter 1 (Homo sapiens), Q9GZV3 | B-score at 10 µM | AID 488977, 2010 | CHT-expressing cells; stronger effect = higher value; LV-AA mutant CHT in HEK293 cells;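 active means initial fluorescence not abnormally high and integrated response B-score, plate-corrected, over 3 SD above library mean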
CHT inh: inhibitors of human choline transporter CHT. High affinity choline transporter 1 (Homo sapiens), Q9GZV3. CHT-expressing cells, membrane potential dye, choline response; stronger effect = lower value. B-score at 10 µM. hit rate 0.86% among 310,000. AID 488975, 2010;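 active means B-score over 3 SD under the library average, and starting fluorescence ratio not unusually high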;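 further: choline stimulus applied at its EC90 after an EC20 pre-addition; B-score computed on integrated fluorescence ratio after choline addition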
PHOSPHO1 inh: PubChem AID 1565. Phosphoethanolamine/phosphocholine phosphatase (Homo sapiens), Q8TCT1. recombinant PHOSPHO1, absorbance phosphatase assay. hit rate 1.1% among 290,000. inhibition, % at 13.3 µM; in the data active means inhibition above about 60%
Numbers stand for hits; . = inactive; ? = inconclusive; / = no result shown. In the library only some 3.2% were active in any assay of this set; here they are far more common.

SMILES	HDAC3 inh	TMEM16A act	ANO1 block	CHT allo act	CHT inh	PHOSPHO1 inh
CC(OC(=O)CCSc1ccccc1)C(=O)Nc1ccc(S(N)(=O)=O)cc1 (stereo not drawn)	/	.	.	.	.	/
C#CCOCCOCCOCCNc1nc(N2CCN(C(=O)[C@H]([C@@H](C)CC)n3cc(CCCN=C(N)N)nn3)CC2)nc(N2CCN(C(=O)[C@H](CCCCN)n3cc(CCCC)nn3)CC2)n1	.	.	.	.	.	.
C/C(=N\Nc1nc2c(s1)CCCC2)c1ccc(Cl)cc1	.	-10.5	.	.	.	.
Cc1ccc(C)c(C(=O)n2cnnc2N)c1	.	/	.	.	.	.
CCO/C=C1\N=C(c2ccc(F)cc2)OC1=O	/	.	.	.	.	.
CN(CC(=O)N1CCN(Cc2ccccc2)CC1)S(=O)(=O)c1ccc(F)cc1	.	.	.	.	.	.
COc1ccc(Cc2nc(C(=O)NCc3ccccc3OC)cs2)cc1	.	.	.	.	.	.
Cc1c(CCOC(=O)c2ccccc2)sc[n+]1Cc1ccccc1	.	.	.	.	.	.
Cc1cccn2c(=O)c3cc(C(=O)NC4CCCCCC4)sc3nc12	.	.	.	.	.	.
O=C(CCc1nnc2n(CCc3ccccc3)c(=O)c3ccccc3n12)NCCCN1CCCCC1	.	.	.	.	.	.
S=c1[nH]ncn1/N=C/c1ccccc1	.	.	.	.	.	88.9
CC(=O)N(Cc1ccco1)C1(C(=O)NC2CCCCC2)CCCCC1	.	.	.	.	.	.
O=C(CSCCc1ccccn1)Nc1ccccn1	.	.	.	.	.	.
CN(C(=O)/C(N=Nc1cccc(C(F)(F)F)c1)=C(\O)C(F)(F)F)c1ccccc1	?	.	100	.	.	.
COc1cc(C2N(Cc3ccccc3)CCN2Cc2ccccc2)ccc1OC(C)=O	.	.	.	.	.	.
CC(=O)N1CCc2cc(S(=O)(=O)NC(Cc3ccccc3)C(=O)O)ccc21 (stereo not drawn)	.	.	.	.	.	.
Cc1cccc(OCC(=O)N(Cc2nnc(-c3ccccc3Cl)o2)C2CC2)c1	/	-29	/	/	/	/
COc1c(C)cc(S(=O)(=O)N2CCOCC2)c(C)c1C	.	.	.	.	.	.
Cc1ccc(S(=O)(=O)N2CCN(C(=O)CCC(=O)N3CCc4ccccc43)CC2)cc1	.	.	.	.	.	.
O=C(NNC(=S)NCc1ccco1)c1ccc(Cl)s1	.	.	.	.	.	102.6
CSC1=N/C(=C\c2ccc(C)o2)C(=O)S1	.	.	.	.	.	92
Cn1cccc1C(=O)OCc1csc(-c2ccccc2)n1	.	.	.	.	.	100.2
CC1=NN(C(N)=S)C(=O)C1N=Nc1c(C)cc(C)cc1C (stereo not drawn)	.	.	.	.	.	.
CC1CCCC(NC(=O)COC(=O)Cc2cn3ccsc3n2)C1C (stereo not drawn)	/	.	/	/	/	95.8
COc1ccc(C2(C(=O)Nc3ccc(S(N)(=O)=O)cc3)CCCC2)cc1	.	-5.12	.	.	.	.
SMILES	HDAC3 inh	TMEM16A act	ANO1 block	CHT allo act	CHT inh	PHOSPHO1 inh
CCN(C(=O)c1cc(S(=O)(=O)N2CCOCC2)cn1C)c1cccc(C)c1	.	.	100	.	.	.
CC(=O)c1ccc2c(c1)N(CCCN(C)C)c1ccccc1S2	/	.	/	/	/	/
O=C(CN1C(=O)NC(Cc2c[nH]c3ccccc23)C1=O)Nc1ccc(Br)cc1F (stereo not drawn)	.	.	/	/	/	/
O=C1/C(=C\c2cccc([N+](=O)[O-])c2O)SC(=S)N1Cc1ccccc1	.	.	100	.	-8.39	.
CCN(c1ccccc1)S(=O)(=O)c1cc(C(=O)Nc2ccc(Br)cc2)ccc1F	.	.	25	.	.	.
CCN1CCN(c2nc(-c3ccncc3)nc3ccccc23)CC1	.	/	.	.	-6.94	.
CC(C)CCNC(=O)CCCOc1ccccc1	.	-4.6	.	.	.	.
CC(C)=C(NC(=O)c1ccccc1)C(=O)N/N=C/c1ccc(O)cc1	.	.	.	.	.	.
Cc1cc(/C=N/NC(=O)c2ccccc2F)c(C)n1-c1ccccc1	.	.	.	.	-6.33	.
CCOC(=O)CCC(NC(=O)c1ccccc1C(=O)NC(CCC(=O)OCC)C(=O)OCC)C(=O)OCC (stereo not drawn)	.	.	.	.	.	65
CCOC(=O)C1=C(C)NC(=O)NC1c1ccc(-c2ccc(Cl)cc2)o1 (stereo not drawn)	50	.	.	.	.	.
CCCCN(C(=O)c1cc(Cl)nc2ccccc12)c1c(N)n(Cc2ccccc2)c(=O)[nH]c1=O	.	.	.	.	.	/
COCCn1c(SCC(=O)c2ccc(Cl)cc2)nnc1C(C)C	.	.	.	.	.	75.1
Cc1nc2sc(C(c3ccco3)N3CCN(c4ccc(F)cc4)CC3)c(O)n2n1 (stereo not drawn)	.	.	.	.	.	.
Cc1[nH]c2ccc(-c3nnc(SCC(=O)c4ccccc4F)o3)cc2c1C	.	.	.	.	.	87.9
COc1cc(/C=C/c2nc3ccccc3s2)cc(OC)c1O	.	-6.9	.	.	.	.
COCc1nnc(NC(=O)c2cc(Cl)ccc2OC)s1	.	.	.	.	.	.
CC1=C(C(=O)Nc2ccccc2)C(c2ccncc2)C(C#N)=C(SCC(=O)Nc2ccccc2)N1 (stereo not drawn)	.	.	.	.	.	71
O=C(CSCCc1ccccn1)Nc1cccnc1Cl	.	.	25	.	.	.
Fc1ccc(C2NC(=S)NC3=C2N2CCC3CC2)cc1 (stereo not drawn)	.	.	.	.	.	76
c1ccc2c(c1)ncn2Cc1nnc2sc(-c3ccncc3)nn12	.	.	.	.	.	.
COc1ccc(C(=O)C(C)OC(=O)c2sc(C)nc2C)cc1 (stereo not drawn)	.	.	/	/	/	/
Cc1nnc(SCC(=O)Nc2cc(C(F)(F)F)ccc2N2CCOCC2)o1	.	.	.	.	.	.
Cc1ccc(N2CCN(c3ccc(C)cc3)C2c2cccnc2)cc1	.	.	25	.	.	.
C=CCc1c(C)nc(SC)nc1Nc1ccc(C(C)=O)cc1	.	.	.	.	.	74
SMILES	HDAC3 inh	TMEM16A act	ANO1 block	CHT allo act	CHT inh	PHOSPHO1 inh
Cc1cc(C)n2cc(CSc3nnc(N)s3)nc2n1	.	.	.	.	.	71.3
CCCC[C@@H]1C[C@H]1[C@@H](NC(=O)c1cccs1)c1ccc(C(F)(F)F)cc1	.	/	.	.	.	/
Cc1cc(C)nc(NC(=O)c2cc([N+](=O)[O-])cc([N+](=O)[O-])c2)n1	?	.	.	7.22	.	.
CN(CC(=O)Nc1ccc(N2CCOCC2)cc1)C(=O)CCCOc1ccc(Cl)cc1Cl	.	.	.	.	.	/
CN(C)S(=O)(=O)c1cccc(-c2nnc(SCc3ccc4c(c3)OCCO4)o2)c1	.	-17.4	.	.	.	.
COc1ccc(/C=C(/NC(=O)c2ccccc2)C(=O)NC(Cc2c[nH]c3ccccc23)C(=O)O)cc1 (stereo not drawn)	.	.	.	.	.	.
Cc1ccccc1S(=O)(=O)Cc1ccc(C(=O)NC2CCCCC2)o1	.	.	.	.	.	65

Source: PubChem BioAssay
